Bioassay records deposited in PubChem BioAssay by National Center for Advancing Translational Sciences (NCATS).
MCF10A rerep = A quantitative high throughput screen for small molecules that induce DNA re-replication in MCF 10a normal breast cells; MCF 10A DNA re-replication, Hoechst nuclear intensity, 48 h; 350,000 compounds, 2.9% hits; Potency, µM (highest dose often 46.1 µM), inactives show top-dose activity, positive = re-replication, most hits filed as activators; also: potency is read from the fitted curve at half-maximal effect; % of control where 0% means no effect; nearly all actives have a fitted effect of over 50% in size
KCNH2 WT inh = qHTS for Inhibitors of KCHN2 3.1: Wildtype qHTS. 340,000 compounds, 0.37% hits. activity change, % at 1.84 µM. U2OS, BacMam KCNH2, thallium flux FluxOr; stronger effect = lower value. AID 720551, 2013;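 active = maximum activity change below -70%; inconclusive = maximum activity change between -70% and -50%; inactive = maximum activity change above -50%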; also: % is scaled to controls: 0 for no effect and ±100 for the full control effect
Target sequence (Q12809 whole entry, looked up): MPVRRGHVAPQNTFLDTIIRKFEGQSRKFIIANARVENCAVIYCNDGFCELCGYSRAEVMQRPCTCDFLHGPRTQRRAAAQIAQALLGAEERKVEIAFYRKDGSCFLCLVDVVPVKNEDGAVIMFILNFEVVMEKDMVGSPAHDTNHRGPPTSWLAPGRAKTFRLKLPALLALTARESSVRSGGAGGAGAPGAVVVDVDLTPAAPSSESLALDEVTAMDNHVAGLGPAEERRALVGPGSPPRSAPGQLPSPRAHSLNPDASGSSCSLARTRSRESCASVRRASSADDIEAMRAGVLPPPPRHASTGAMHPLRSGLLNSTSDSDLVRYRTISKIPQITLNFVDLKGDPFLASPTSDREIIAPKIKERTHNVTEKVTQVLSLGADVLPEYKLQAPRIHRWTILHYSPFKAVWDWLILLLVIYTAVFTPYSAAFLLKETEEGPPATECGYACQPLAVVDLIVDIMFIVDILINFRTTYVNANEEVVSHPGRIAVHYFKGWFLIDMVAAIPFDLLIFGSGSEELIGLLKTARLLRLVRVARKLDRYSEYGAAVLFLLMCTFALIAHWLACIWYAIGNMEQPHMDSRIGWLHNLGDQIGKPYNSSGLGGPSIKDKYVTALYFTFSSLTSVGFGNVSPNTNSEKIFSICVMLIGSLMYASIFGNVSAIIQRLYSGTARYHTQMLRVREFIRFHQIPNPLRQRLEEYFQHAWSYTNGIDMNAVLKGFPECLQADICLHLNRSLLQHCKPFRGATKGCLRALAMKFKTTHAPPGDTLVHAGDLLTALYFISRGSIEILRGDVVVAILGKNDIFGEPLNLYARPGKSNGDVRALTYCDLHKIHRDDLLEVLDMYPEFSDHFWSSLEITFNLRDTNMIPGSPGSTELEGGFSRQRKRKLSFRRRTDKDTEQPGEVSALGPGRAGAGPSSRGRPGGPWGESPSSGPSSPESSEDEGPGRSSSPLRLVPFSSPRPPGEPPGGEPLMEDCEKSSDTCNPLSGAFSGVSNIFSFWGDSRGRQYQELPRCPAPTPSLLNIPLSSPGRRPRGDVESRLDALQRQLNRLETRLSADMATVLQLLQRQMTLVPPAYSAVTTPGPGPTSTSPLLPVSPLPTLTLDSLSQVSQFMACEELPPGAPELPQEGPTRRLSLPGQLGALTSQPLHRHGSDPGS
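U2OS cells were transduced with wild-type KCNH2 virus (2.03 x 10^8 / mL) for 4 h at room temperature, then cultured overnight at 37 C. Thallium flux was read with FluxOr dye. Rate constants were normalized to DMSO controls.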
KB-V1 MDR tox = qHTS assay for MDR1-selective chemotherapeutics: Primary screen using the drug-selected MDR subline cells KB-V1. KB-V1 MDR cells viability, CellTiter-Glo, 72 h. Potency, µM (titrated, usually from 46.1 µM), usual class: cytotoxic. 400,000 compounds, 3.4% hits; also: potency is read from the fitted curve at half-maximal effect; % is scaled to controls: 0 for no effect and ±100 for the full control effect; nearly all actives have a fitted effect of over 60% in size
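Luminescent ATP read-out (CellTiter-Glo, 10 min) measures survival of drug-selected KB-V1 MDR cells after 72 h, 37 degrees C compound exposure. Medium: phenol-red-free DMEM, 10% FBS. Values from fitted concentration-response curves.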
KB-3-1 cytotox = qHTS assay for MDR1-selective chemotherapeutics: Primary screen using the parental adenocarcinoma cell KB-3-1; KB-3-1 viability, CellTiter-Glo ATP luminescence, 72 h; 400,000 compounds, 1.4% hits; Potency, µM (titrated, usually from 46.1 µM), actives largely listed as cytotoxic; also: potency is read from the fitted curve at half-maximal effect; % is scaled to controls: 0 for no effect and ±100 for the full control effect; nearly all actives have a fitted effect of over 60% in size
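Viability of parental KB-3-1 cells, measured by CellTiter-Glo luminescence, followed a 72 h incubation at 37 °C with pinned compounds in phenol-red-free DMEM containing 10% FBS.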
KCNH2 3.1 inh = qHTS for Inhibitors of KCHN2 3.1: Mutant qHTS | Potassium voltage-gated channel subfamily H member 2, brain isoform KCNH2 3.1 (human) | U2OS KCNH2 3.1, thallium flux FluxOr; stronger effect = lower value | activity change, % (tested at about 1.8 µM) | 340,000 compounds, 0.95% hits;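 active = maximum activity change below -70%; inconclusive = maximum activity change from -70% to -50%; inactive = maximum activity change above -50%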;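 also: thallium influx rate constant from kinetic fluorescence after stimulation buffer; % is scaled to controls: 0 for no effect and ±100 for the full control effect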
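U2OS cells transduced with KCNH2 3.1 mutant virus (1.77 x 10^8 /mL, 4 h), plated overnight at 37 C, loaded 45 min with FluxOr dye plus Red40 quencher. Thallium flux rate constant from kinetic reads after stimulation buffer, normalised to controls.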
SW480 rerep = A quantitative high throughput screen for small molecules that induce DNA re-replication in SW480 colon adenocarcinoma cells; SW480 DNA re-replication, Hoechst DNA content imaging, 48 h; Potency, µM (highest dose often 46.1 µM), for the others: top-dose re-replication activation, actives largely listed as activators; 340,000 compounds, 1.8% hits; AID 624297, 2012; also: potency is read from the fitted curve at half-maximal effect; % of control where 0% means no effect; nearly all actives have a fitted effect of over 55% in size
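Hoechst fluorescence of nuclei (405 nm excitation, 500-530 nm emission) measured by plate-scanning imager after 48 hr compound exposure at 37 C; re-replication scored as increased number of nuclei with elevated intensity.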
Active calls of the source: *; i = inactive; ? = inconclusive; . = not tested or not shown; [ ] = remark or other dose. An excerpt weighted towards active compounds, which were near 7.6% of everything screened. Unless noted, calls follow the shape of the dose curve; as a rule, active = well fitted curve in the direction sought with a large enough effect; inconclusive = small, poorly fitted or top-dose-only effect, or another doubt; inactive = no such curve, though single readings can be large; an effect the other way counts as inactive or inconclusive.

SMILES	MCF10A rerep	KCNH2 WT inh	KB-V1 MDR tox	KB-3-1 cytotox	KCNH2 3.1 inh	SW480 rerep
O=C(CSc1nnc(-c2ccccn2)n1-c1ccc(Cl)cc1)Nc1ccc2c(c1)OCO2	1%	10	?	i	-73*	-10%
O=C(NC1CCCCCC1)C1CCC(CNS(=O)(=O)c2cccc3cccnc23)CC1 (configuration not stated)	.	.	i	i	.	.
O=C(CN1C(=O)CCC1=O)Nc1nc(-c2cccs2)cs1	-6%	14	i	i	3	1%[9.22 µM]
CC(C)(C)C(=O)Nc1nc2cc3c(cc2s1)OCO3	0%	-3	i	i	5	3.3µM*
CCOC(=O)c1c(C)nc(C)c(C(=O)OCC)c1-c1ccc(OC)cc1	-14%	0	i	i	2	-1%
CCOC(=O)C1=C(C)NC(C)=C(C(=O)OCC)C1c1ccccc1C=CC(=O)OC(C)(C)C	?	.	.	.	.	30µM*
O=C(COc1cccc(Cl)c1)Nc1ccccc1N1CCCCC1	18µM*	10	?	i	2	6%
O=C(CCl)Nc1ccccc1Sc1ccc(Cl)cc1	15µM*	-1	?	?	.	15µM*
COc1ccc(CN2C(=O)[C@H]3Cc4c([nH]c5ccccc45)C(C)(C)N3C2=O)cc1	9.2µM*	.	?	?	.	-4%
COc1ccc(-c2ccc(C(=O)Nc3ccc(Cl)cc3)c3occc23)c(C)c1	.	.	i	i	.	.
O=c1[nH]c2cc([N+](=O)[O-])cc(Cl)c2c2ccccc12	.	7	12µM*	i	7	.
CC(O)C(=O)N/N=C/c1cccc2ccccc12 (configuration not stated)	-1%	-15	?	?	5	-13%
O=[N+]([O-])c1cccc(S(=O)(=O)NC2CC3CCC2C3)c1 (configuration not stated)	28%	-11	i	i	2	5%
O=C(O)c1cccc(-c2ccc(/C=N/Nc3ccc([N+](=O)[O-])cc3)o2)c1	18µM*	-4	i	i	-12	?
COc1ccc(C(=O)CCN(C)C)c2ccccc12	.	.	i	i	.	.
CCOC(=O)c1c(-c2ccccc2Cl)cn2ccccc12	1%	1	i	i	-7	3%
CCOc1cc2c(cc1OC)C(NC(=O)c1ccco1)CC2=O (configuration not stated)	0%	-11	i	i	8	-3%
C/C(=N/NC(=O)c1nnn(-c2nonc2N)c1CSc1ccc(Cl)cc1)c1ccncc1	.	-15	i	i	-16	.
O=c1oc2c(O)cccc2cc1-c1nc2ccccc2[nH]1	?	-28	i	21µM*	-14	3.3µM*
Cc1ccccc1NC(=O)Cc1nnc(N)s1	6%	-1	i	i	17	-5%[9.22 µM]
CN1c2ccsc2C(O)=C(C(=S)Nc2ccc(F)c(Cl)c2)S1(=O)=O	?	-7	i	i	14	2%
O=C(NCc1ccccn1)C1CCCN(S(=O)(=O)c2cc(Cl)ccc2Cl)C1 (configuration not stated)	0.73µM*	-2	0.73µM*	?	20	?
O=c1c2ccccc2c(-c2ccc(O)cc2)nn1-c1cccc(C(F)(F)F)c1	?	5	13µM*	?	-35	?
O=C(CSc1nc(-c2ccccc2)c(-c2ccccc2)o1)N1CCOCC1	16µM*	15	?	?	0	2%
CC(=O)c1ccc(NS(=O)(=O)c2ccc3ccccc3c2)cc1	7%	-15	16µM*	i	7	-11%
SMILES	MCF10A rerep	KCNH2 WT inh	KB-V1 MDR tox	KB-3-1 cytotox	KCNH2 3.1 inh	SW480 rerep
Cn1nc([N+](=O)[O-])nc1Sc1cccc2cccnc12	1%	5	?	i	14	-1%
CCOC(=O)c1[nH]c(C)c(C(=O)N2CCc3ccccc32)c1C	0.41µM*	4	0.33µM*	0.33µM*	12	0.52µM*
O=C(NCc1ccco1)C12CC3CC(C1)CC(C(=O)NCc1ccco1)(C3)C2	-2%	14	21µM*	i	-9	-3%
CC1(C)O[C@@H](CC(=O)O)[C@]23CO[C@H](C(=O)[C@]4(C)C2CC[C@@]2(C)[C@H](c5ccoc5)OC(=O)C5O[C@]524)[C@@H]13 (some centres not stated)	-28%	3	i	i	-2	-14%
CCCOc1ccc(C(=O)Nc2nc(C)c(Cc3ccc4c(c3)OCO4)s2)cc1	?	-11	i	?	-36	?
Cc1ccc(Nc2nc(N/N=C\c3ccc4c(c3)OCO4)nc(N3CCOCC3)n2)cc1	?	-7	i	i	-24	4%
Cc1onc(-c2ccccc2)c1C(=O)Nc1sc2c(c1C(N)=O)CCC2	4%	0	?	i	-8	7%
Cc1ccc(-n2c(C)cc(C(=O)COC(=O)C3=NNC(=O)CC3)c2C)cc1	-2%	3	?	?	15	-10%
CC(C)c1nc(SCC(=O)Nc2ccc(C(=O)O)cc2)c2c3c(sc2n1)CCCC3	16%	5	i	i	5	-1%
CC(C)(C)n1ncc2c(=O)n(CC(=O)NCc3ccccc3)cnc21	15µM*	-6	?	7.3µM*	-3	21µM*
Cc1[nH]c2ccccc2c1/C=C(\C#N)S(=O)(=O)c1ccccc1	3%	-11	i	i	-19	-1%
C=C1C=C(C)n2ncc(C(=O)Nc3cccc4cnccc34)c2N1	.	.	i	?	.	.
O=C(c1ccccc1)c1ccc(-c2ccc(O)cc2)cc1	23µM*	-1	?	?	-8	16µM*
Cc1ccc(C(=O)NCc2ccc3c(c2)OCO3)cc1C	-1%	0	i	i	-1	4%
Cn1c(=O)c2c(nc(Cl)n2Cc2ccc(Cl)c(Cl)c2)n(C)c1=O	0%	-15	16µM*	?	14	-7%
